A selection: hits, their analogues and other compounds. The true share with any hit is near 9.5%.
Tau fibril ThT – blocks human tau fibril formation measured by thioflavin T | P10636 | recombinant tau K18 P301L, heparin-induced fibrillization, ThT fluorescence | Potency, µM (top dose mostly 57.4 µM), for inactives: top-dose activity, negative = inhibition, most hits filed as inhibitors | hit rate 2.1% among 270,000 | AID 1460; note: nearly all actives have a fitted effect of over 55% in size
Target sequence (P10636 561-689 P618L limits assumed): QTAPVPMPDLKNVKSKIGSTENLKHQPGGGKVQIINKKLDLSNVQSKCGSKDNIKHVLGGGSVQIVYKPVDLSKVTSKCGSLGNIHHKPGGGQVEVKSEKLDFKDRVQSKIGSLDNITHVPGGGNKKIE
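In this qHTS, human K18 P301L tau is incubated with compound and heparin for 6 hr at 37 C, and Thioflavin T fluorescence then reports fibril load.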
NPSR antagonist – blocks cAMP signaling of the human neuropeptide S receptor; CHO-NPSR cells, cAMP TR-FRET, antagonist mode; hit rate 1% among 220,000; Potency, µM (top dose mostly 38.3 µM), without a hit: at the top dose activity change, negative = inhibition, most hits filed as inhibitors; note: nearly all actives have a fitted effect of over 50% in size
Target sequence (Q6W5P4 whole entry, looked up): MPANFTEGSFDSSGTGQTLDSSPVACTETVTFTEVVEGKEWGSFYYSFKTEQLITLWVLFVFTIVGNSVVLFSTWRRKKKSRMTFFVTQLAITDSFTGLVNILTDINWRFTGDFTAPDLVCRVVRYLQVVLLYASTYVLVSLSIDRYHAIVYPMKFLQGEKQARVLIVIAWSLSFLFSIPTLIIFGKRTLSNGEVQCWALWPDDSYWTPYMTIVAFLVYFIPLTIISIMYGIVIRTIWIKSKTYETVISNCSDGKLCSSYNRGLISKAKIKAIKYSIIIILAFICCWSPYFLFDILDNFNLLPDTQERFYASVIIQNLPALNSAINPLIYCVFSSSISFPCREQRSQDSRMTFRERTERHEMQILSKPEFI
HPGD inh – HPGD (human) dehydrogenase inhibition; P15428; purified HPGD, NADH fluorescence kinetic, PGE2 substrate; Potency, µM, for the others: top-dose activity change, negative = inhibition, most hits filed as inhibitors; hit rate 4.3% among 150,000; active = well fitted inhibition curve with a large enough effect, not every such curve was filed as active; inconclusive = small, poorly fitted or top-dose-only effect, or another doubt; inactive = no such curve, though single readings can be large or run the other way
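20 nM HPGD preincubated 15 min at room temperature with compound in 50 mM Tris-HCl pH 8, 0.01% Tween 20. Started with 1 mM NAD+ and 30 uM prostaglandin E2; NADH fluorescence (360/450 nm) read 5 times over 30-s intervals, last minus first.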
ALDH1A1 inh – ALDH1A1 (human) enzyme inhibition; Purified ALDH1A1, NADH fluorescence, propionaldehyde substrate; hit rate 7.3% among 220,000; Potency, µM (doses to about 75.3 µM), for inactives: at the top dose activity, negative = inhibition, usual class: inhibitors; AID 1030; P00352; active = well fitted inhibition curve with a large enough effect, not every such curve was filed as active; inconclusive = small, poorly fitted or top-dose-only effect, or another doubt; inactive = no such curve, though single readings can be large or run the other way;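 note: plate controls were no enzyme wells and a reference inhibitor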
Tau FP inhib – tau fibrillization inhibition (FP) | K18 P301L tau heparin fibrillization, Alexa594 FP, 6 h | Potency, µM (highest dose often 57.7 µM), inactives show at the highest dose activity, negative = inhibition, most hits filed as inhibitors | hit rate 0.39% among 280,000; note: nearly all actives have a fitted effect of over 55% in size
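Human tau K18 […] P301L fragment, 15 uM unlabeled plus 0.24 uM Alexa 594-labeled tau (final), with compound and 20 uM heparin in 100 mM sodium acetate pH 7; 6 hr at 37 C, then Alexa 594 FP read.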
Tau fluor counter – counter-screen for tau fibril formation inhibitors. tau K18 P301L Alexa594 fluorescence, heparin fibrillization. Potency, µM (titrated, usually from 57.7 µM), for inactives: top-dose activity change, negative = decrease. hit rate 0.93% among 280,000; note: nearly all actives have a fitted effect of over 55% in size
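Human tau K18 P301L (15 uM unlabeled, 0.24 uM Alexa 594-labeled) in 100 mM sodium acetate pH 7 with 20 uM heparin, 6 hr at 37 C. ThT 30 uM added, 1 hr ambient; Alexa 594 FP and total fluorescence read at 555/632 nm.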
Starred values were filed as active, the others as inactive; ? = inconclusive; . = not tested or not shown; [ ] = dose if it differs, or a comment. Unless noted, calls come from the whole dose curve; as a rule, active = well fitted curve in the direction sought with a large enough effect; inconclusive = small, poorly fitted or top-dose-only effect, or another doubt; inactive = no such curve, though single readings can be large; an effect the other way counts as inactive or inconclusive. Unless noted, % is set by controls: 0 for no effect and ±100 for the full control effect; potency is the fitted concentration of half-maximal effect.

SMILES | Tau fibril ThT | NPSR antagonist | HPGD inh | ALDH1A1 inh | Tau FP inhib | Tau fluor counter
CN1c2ccccc2C(C)(C)[C@]12C=Cc1cc(O)ccc1O2 | 22µM* | 13µM* | -14% | -9% | -1% | ?
CCOC(=O)C1CCCN(c2c(C(=O)c3ccc(OCC)cc3)cnc3ccccc23)C1 (stereo not given) | -8% | . | . | . | 8% | 0%
CCOC(=O)N1CCN(C(=O)c2ccc3c(=O)n(CCC4=CCCCC4)c(=O)[nH]c3c2)CC1 | -19% | -13%[46.1 µM] | -6% | 6.3µM* | 8% | -11%
CCc1ccccc1NC(=O)CSc1ncc(S(=O)(=O)c2ccccc2)c(N)n1 | 6% | . | . | . | -2% | -8%
O=C(c1ccco1)N1CCN(C2CC(=O)N(c3ccccc3)C2=O)CC1 (stereo not given) | -5% | -12%[46.1 µM] | -12% | 20µM* | -2% | -9%
O=c1[nH]c(SCc2n[nH]c(=S)n2-c2ccccc2)nc2sc3c(c12)CCC3 | ? | -11%[46.1 µM] | 13µM* | -8% | 1% | -11%
COC(=O)N1CCN(c2ccc(Cl)c(Cl)c2)CC1 | ? | 7%[46.1 µM] | -20% | 2% | 6% | -9%
Cc1nn(C(C)C(=O)NNC(=S)Nc2ccc(F)cc2)c(C)c1[N+](=O)[O-] (stereo not given) | -6% | -11%[46.1 µM] | -6% | -8% | 10% | -8%
Cc1ccc(/C=C2\SC(=S)N(/N=C/c3cc([N+](=O)[O-])ccc3O)C2=O)o1 | 18µM* | -41% | . | 7.1µM* | ? | ?
COC(=O)CCc1sc(NC2CCCCC2)nc1-c1ccc(OC)cc1 | ? | -10% | 22µM* | ? | -4% | -16%
CC1=Nn2c(nnc2-c2cc(-c3ccccc3)n[nH]2)SC1 | 0% | -17%[46.1 µM] | -8% | -7% | 5% | 4%
COC(=O)c1cc(Cl)nc2ccccc12 | 2% | 11% | . | -6% | -7% | 2%
O=C(Oc1ccc(C(=S)N2CCOCC2)cc1Br)c1ccccc1F | 4% | 5% | 32µM* | 25µM* | -2% | -2%
Cc1ccc(C(=O)CSc2nnc(-c3ccc4[nH]c(C)c(C)c4c3)o2)cc1C | ? | -6%[46.1 µM] | -8% | 1.4µM* | 13% | -13%
Cc1ccc(NC(=O)NCC2CCN(Cc3cccc(Cl)c3)CC2)cc1Cl | -7% | -24% | . | 3% | 28µM* | ?
CN(C)S(=O)(=O)c1cc(C(=O)O)c(NC2CCCCC2)cc1Cl | -7% | -4%[46.1 µM] | -24% | ? | 6% | -5%
CC(=O)Nc1ccc(C2=NN(Cc3nnc(-c4ccccc4)o3)C(=O)SC2)cc1 | 2% | -16% | 5µM* | -10% | 3% | 1%
Cc1ccsc1/C=N\NC(=O)c1n[nH]c2c1CCC2 | 8% | 2% | -30% | -7% | -2% | 2%
Nc1nnc(SCC(=O)OCC(=O)c2ccccc2Br)s1 | -13% | -10% | . | -3% | 8% | -3%
O=C(NCC(c1cccnc1)N1CCN(Cc2ccccc2)CC1)C(=O)Nc1cccc(F)c1 (stereo not given) | ? | . | . | . | -6% | -26%
Cc1ccc(-n2ncc(C(=O)Nc3ccc4c(c3)OCO4)c2C2CCN(C(=O)OC(C)(C)C)CC2)cc1 | ? | . | . | . | -4% | 13µM*[quencher]
CCOC(=O)c1ccccc1Nc1cc(C)nc2nc(C)nn12 | -1% | -6%[46.1 µM] | 2.2µM* | 5% | 3% | 1%
COc1ccc(OC)c(Nc2cc(C)nc3nc(C)nn23)c1 | 2% | -6%[46.1 µM] | 2µM* | 1% | -1% | 2%
NNC(=O)c1cc(O)c(O)c(O)c1 | ? | 0% | . | 25µM* | ? | -22%
O=C(Cn1c(=O)n(Cc2ccco2)c(=O)c2ccc(C(=O)NC3CCCC3)cc21)Nc1ccc(F)cc1 | ? | . | . | . | 16µM* | ?
SMILES | Tau fibril ThT | NPSR antagonist | HPGD inh | ALDH1A1 inh | Tau FP inhib | Tau fluor counter
CC(C)NC(=O)c1ccc(-n2c(-c3ccccc3)cc3c2CCCC3)cc1 | 0% | . | . | . | ? | -16%
Cc1cccc(NC(=O)c2onc3c2CCCC3)n1 | -1% | -8% | -17% | 22µM* | -1% | 3%
COc1cccc(N2CCN(C3CC(=O)N(c4ccc(C)c(Cl)c4)C3=O)CC2)c1 (stereo not given) | ? | 6%[46.1 µM] | -14% | ? | 7% | -18%
CCc1ccc(S(=O)(=O)ON2C(=O)c3ccccc3C2=O)cc1 | 16µM* | -32% | . | ? | ? | -13%
CCCCCN1C(C(=O)c2ccccc2)=C(NC(=O)c2ccccc2Cl)c2ccccc2S1(=O)=O | -1% | . | . | . | -5% | -30%
O=[N+]([O-])c1c(NCCCO)cc(Sc2ccc(Cl)cc2)c2nonc12 | 13µM* | ? | -29% | 4.5µM* | ? | ?
O=C(CCN1CCOCC1)c1ccc2c(c1)OCCO2 | -16% | 14%[46.1 µM] | -25% | 0.45µM* | ? | 12%
O=C(COC(=O)/C=C/c1ccco1)Nc1cccc([N+](=O)[O-])c1 | 2% | 13% | -14% | 25µM* | 3% | 1%
O=C(Sc1nnnn1C1CCCCC1)c1cccs1 | 7% | -5%[46.1 µM] | 25µM* | 10µM* | -1% | 6%
CCN(CC)C(=O)C1CCC(CNS(=O)(=O)c2cccc3cccnc23)CC1 (stereo not given) | -2% | 1% | 7.9µM* | ? | -13% | -12%
CC(N)(COP(=O)(O)O)C(=O)O (stereo not given) | 6% | . | . | 6% | 7% | 5%
O=C(Cc1cccs1)NC1CCCC1 | -8% | -15% | . | 12% | 0% | 2%
COc1ccc(-c2csc(N3CCN(C(=O)c4ccco4)CC3)n2)cc1 | ? | -9%[46.1 µM] | -16% | 28µM* | 7% | -30%
Cc1cc(Cl)ccc1NC(=O)CN1C(=O)COc2ccc(S(=O)(=O)Nc3ccccc3)cc21 | 18% | . | . | . | ? | ?
CC1=C(C(=O)Nc2ccc(C)cc2)C(c2ccccc2Cl)n2nnnc2N1 (stereo not given) | 4% | . | . | . | -2% | -15%
Cc1ccccc1C(=O)Nc1nc2nc(C)c(C)c(=O)n2[nH]1 | -7% | . | . | . | 2% | -3%
O=C(NC1CCCC1)C(c1ccncc1)N(Cc1ccco1)C(=O)c1ccc(-c2ccccc2)[nH]1 (stereo not given) | ? | ? | . | ? | -8% | -15%
CC(=O)OC1CCC2(C)C3CC(=O)C4(C)C(CC5OC6(CCC(C)CO6)C(C)C54)C3CC[C@H]2C1 (stereo not given in full) | -3% | . | -7% | 3% | -14% | -9%
CC(C)Cn1c(N)c(C(=O)COC(=O)c2ccc(O)cc2)c(=O)n(C)c1=O | 9% | -19% | . | 7.9µM* | 4% | 8%
N#CN=C1CCCCCN1CC(N)=O | 11% | 6%[46.1 µM] | -6% | -11% | 2% | 4%
Cc1ccc(NC(=O)C2CCCN2S(=O)(=O)c2ccc3nc(-c4ccccc4)[nH]c3c2)cc1C (stereo not given) | -15% | . | . | . | ? | 32µM*[quencher]
CCN(CC)S(=O)(=O)c1ccc(N2CCCC2)c(NS(=O)(=O)c2ccc(OC)cc2)c1 | -10% | -23% | -6% | 2.5µM* | 7% | -14%
CCOCCCNC(=O)/C(C#N)=C/c1ccc([N+](=O)[O-])o1 | 14µM* | ? | . | 4µM* | ? | -28%

Compound activity as filed in PubChem.
